# The supplement of paper PMC7411054
# Structures can show the parent of a compound that is named as a salt.
# How the values were obtained:
# Experiment in all cases: lowest phenotypically active concentration; higher = less potent
# Settings in all cases: treatment time: 24 h
# A549-TUBA1B-RELA = system: A549-TUBA1B-RELA
# Procedure, shortened: (§1)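 Phenotypic activity depended on meeting both a deviation and a reproducibility criterion. The fifteen gene-edited A549, HepG2 and WPMY1 reporter lines were treated at 0.3, 1, 3 or 9 µM for 24 h, four wells each, then imaged live with features normalised to solvent control wells. Deviation required ≥3 of 4 wells past the 95th percentile of control Euclidean distances, and reproducibility a median replicate Pearson correlation above the 95th percentile of non-replicates.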
# HepG2-CANX-COX4 = system: HepG2-CANX-COX4
# Procedure, shortened: as §1
# HepG2-TP53BP1-CLTA = system: HepG2-TP53BP1-CLTA
# Procedure, shortened: as §1
# HepG2-TUBA1B-RELA = system: HepG2-TUBA1B-RELA
# Procedure, shortened: as §1
# WPMY1-CANX-COX4 = system: WPMY1-CANX-COX4
# Procedure, shortened: as §1
# WPMY1-TP53BP1-CLTA = system: WPMY1-TP53BP1-CLTA
# Procedure, shortened: as §1
# HepG2-GM130-SQSTM1 = system: HepG2-GM130-SQSTM1
# Procedure, shortened: as §1
# WPMY1-TUBA1B-RELA = system: WPMY1-TUBA1B-RELA
# Procedure, shortened: as §1
# A549-TP53BP1-CLTA = system: A549-TP53BP1-CLTA
# Procedure, shortened: as §1
smiles,measurement,setting,value
O=C(Nc1nc2cc(C(F)(F)F)cc(NC3CC3)n2n1)c1cccnc1,lowest phenotypically active concentration,A549-TUBA1B-RELA,9 µM
same,lowest phenotypically active concentration,HepG2-CANX-COX4,3 µM
same,lowest phenotypically active concentration,HepG2-TP53BP1-CLTA,9 µM
same,lowest phenotypically active concentration,HepG2-TUBA1B-RELA,9 µM
same,lowest phenotypically active concentration,WPMY1-CANX-COX4,9 µM
same,lowest phenotypically active concentration,WPMY1-TP53BP1-CLTA,3 µM
CN1CCC(CN2c3ccccc3Sc3ccccc32)C1 (stereo not given) [methdilazine],lowest phenotypically active concentration,A549-TUBA1B-RELA,3 µM
same,lowest phenotypically active concentration,HepG2-GM130-SQSTM1,9 µM
same,lowest phenotypically active concentration,HepG2-TP53BP1-CLTA,9 µM
same,lowest phenotypically active concentration,HepG2-TUBA1B-RELA,9 µM
same,lowest phenotypically active concentration,WPMY1-CANX-COX4,9 µM
same,lowest phenotypically active concentration,WPMY1-TP53BP1-CLTA,9 µM
same,lowest phenotypically active concentration,WPMY1-TUBA1B-RELA,9 µM
CC(CN1c2ccccc2Sc2ccccc21)N(C)C (stereo not given) [promethazine],lowest phenotypically active concentration,A549-TUBA1B-RELA,9 µM
same,lowest phenotypically active concentration,HepG2-GM130-SQSTM1,9 µM
same,lowest phenotypically active concentration,HepG2-TP53BP1-CLTA,9 µM
same,lowest phenotypically active concentration,HepG2-TUBA1B-RELA,9 µM
same,lowest phenotypically active concentration,WPMY1-TP53BP1-CLTA,9 µM
same,lowest phenotypically active concentration,WPMY1-TUBA1B-RELA,9 µM
COCCCC/C(=N/OCCN)c1ccc(C(F)(F)F)cc1 [fluvoxamine],lowest phenotypically active concentration,A549-TUBA1B-RELA,9 µM
same,lowest phenotypically active concentration,HepG2-TP53BP1-CLTA,9 µM
same,lowest phenotypically active concentration,HepG2-TUBA1B-RELA,9 µM
CNCC[C@H](Oc1cccc2ccccc12)c1cccs1 [duloxetine],lowest phenotypically active concentration,A549-TUBA1B-RELA,9 µM
COc1cc2nccc(Oc3ccc(NC(=O)C4(C(=O)Nc5ccc(F)cc5)CC4)cc3)c2cc1OC,lowest phenotypically active concentration,A549-TUBA1B-RELA,≤ 0.3 µM
CC1CNCCN1S(=O)(=O)c1cccc2cnccc12 (stereo not given) [H-7 dihydrochloride],lowest phenotypically active concentration,HepG2-CANX-COX4,9 µM
same,lowest phenotypically active concentration,HepG2-GM130-SQSTM1,9 µM
same,lowest phenotypically active concentration,HepG2-TUBA1B-RELA,9 µM
same,lowest phenotypically active concentration,WPMY1-CANX-COX4,9 µM
same,lowest phenotypically active concentration,WPMY1-TUBA1B-RELA,9 µM
CCN1/C(=C/C(C)=O)Sc2ccc(O)cc21,lowest phenotypically active concentration,A549-TP53BP1-CLTA,9 µM
same,lowest phenotypically active concentration,WPMY1-TP53BP1-CLTA,9 µM
CCC(C)(C)C(=O)O[C@H]1C[C@@H](C)C=C2C=C[C@H](C)[C@H](CC[C@@H]3C[C@@H](O)CC(=O)O3)[C@H]21 [Simvastatin],lowest phenotypically active concentration,A549-TP53BP1-CLTA,9 µM
same,lowest phenotypically active concentration,HepG2-CANX-COX4,1 µM
same,lowest phenotypically active concentration,HepG2-GM130-SQSTM1,1 µM
same,lowest phenotypically active concentration,HepG2-TP53BP1-CLTA,3 µM
same,lowest phenotypically active concentration,HepG2-TUBA1B-RELA,1 µM
same,lowest phenotypically active concentration,WPMY1-CANX-COX4,1 µM
same,lowest phenotypically active concentration,WPMY1-TP53BP1-CLTA,3 µM
same,lowest phenotypically active concentration,WPMY1-TUBA1B-RELA,3 µM
O=C(/C=C/c1ccc2ccccc2n1)c1ccncc1,lowest phenotypically active concentration,A549-TUBA1B-RELA,9 µM
same,lowest phenotypically active concentration,HepG2-GM130-SQSTM1,9 µM
same,lowest phenotypically active concentration,HepG2-TUBA1B-RELA,9 µM
same,lowest phenotypically active concentration,WPMY1-TP53BP1-CLTA,9 µM
same,lowest phenotypically active concentration,WPMY1-TUBA1B-RELA,9 µM
CC1(CN2CCC(n3c(=O)[nH]c4ccccc43)CC2)OCc2ccccc2-n2cccc21 (stereo not given),lowest phenotypically active concentration,A549-TUBA1B-RELA,9 µM
CC(C)c1c(C(=O)Nc2ccccc2)c(-c2ccccc2)c(-c2ccc(F)cc2)n1CC[C@@H](O)C[C@@H](O)CC(=O)O [atorvastatin],lowest phenotypically active concentration,HepG2-CANX-COX4,9 µM
same,lowest phenotypically active concentration,HepG2-GM130-SQSTM1,3 µM
same,lowest phenotypically active concentration,HepG2-TP53BP1-CLTA,9 µM
same,lowest phenotypically active concentration,HepG2-TUBA1B-RELA,3 µM
same,lowest phenotypically active concentration,WPMY1-CANX-COX4,3 µM
same,lowest phenotypically active concentration,WPMY1-TP53BP1-CLTA,9 µM
same,lowest phenotypically active concentration,WPMY1-TUBA1B-RELA,3 µM
Fc1ccccc1Nc1nc2nonc2nc1Nc1ccccc1F,lowest phenotypically active concentration,A549-TUBA1B-RELA,9 µM
same,lowest phenotypically active concentration,HepG2-TP53BP1-CLTA,9 µM
same,lowest phenotypically active concentration,HepG2-TUBA1B-RELA,9 µM
same,lowest phenotypically active concentration,WPMY1-CANX-COX4,9 µM
O=c1cc(-c2ccccc2)oc2cc(O)cc(O)c12 [Chrysin],lowest phenotypically active concentration,WPMY1-CANX-COX4,9 µM
same,lowest phenotypically active concentration,WPMY1-TP53BP1-CLTA,9 µM
Cc1ccc(NC(=O)c2cccc(C(C)(C)C#N)c2)cc1Nc1ccc2ncn(C)c(=O)c2c1,lowest phenotypically active concentration,A549-TP53BP1-CLTA,1 µM
same,lowest phenotypically active concentration,A549-TUBA1B-RELA,9 µM
same,lowest phenotypically active concentration,HepG2-CANX-COX4,≤ 0.3 µM
same,lowest phenotypically active concentration,HepG2-GM130-SQSTM1,≤ 0.3 µM
same,lowest phenotypically active concentration,HepG2-TP53BP1-CLTA,≤ 0.3 µM
same,lowest phenotypically active concentration,HepG2-TUBA1B-RELA,≤ 0.3 µM
same,lowest phenotypically active concentration,WPMY1-CANX-COX4,9 µM
same,lowest phenotypically active concentration,WPMY1-TP53BP1-CLTA,9 µM
CC(C)c1nc(CN(C)C(=O)N[C@H](C(=O)N[C@@H](Cc2ccccc2)C[C@H](O)[C@H](Cc2ccccc2)NC(=O)OCc2cncs2)C(C)C)cs1 [ritonavir],lowest phenotypically active concentration,HepG2-GM130-SQSTM1,9 µM
O=C(CCCCCCC(=O)Nc1ccc([C@H]2O[C@@H](CSc3nc(-c4ccccc4)c(-c4ccccc4)o3)C[C@@H](c3ccc(CO)cc3)O2)cc1)NO [Tubacin],lowest phenotypically active concentration,WPMY1-CANX-COX4,9 µM
same,lowest phenotypically active concentration,WPMY1-TP53BP1-CLTA,9 µM
same,lowest phenotypically active concentration,WPMY1-TUBA1B-RELA,9 µM
Cn1cc(-c2cnc3ccc4ccc(CS(=O)(=O)NCc5ccccn5)cc4c(=O)c3c2)cn1,lowest phenotypically active concentration,A549-TUBA1B-RELA,9 µM
same,lowest phenotypically active concentration,WPMY1-CANX-COX4,3 µM
O=C1c2c(O)cccc2Cc2cccc(O)c21 [anthralin],lowest phenotypically active concentration,WPMY1-TUBA1B-RELA,9 µM
CC(C)(C)n1nc(-c2ccc(Cl)cc2)c2c(N)ncnc21,lowest phenotypically active concentration,A549-TUBA1B-RELA,9 µM
same,lowest phenotypically active concentration,HepG2-TP53BP1-CLTA,3 µM
COc1cc(OC)c2c(=O)[nH]c(-c3cc(C)c(OCCO)c(C)c3)nc2c1 [apabetalone],lowest phenotypically active concentration,HepG2-CANX-COX4,9 µM
same,lowest phenotypically active concentration,HepG2-GM130-SQSTM1,9 µM
same,lowest phenotypically active concentration,WPMY1-TP53BP1-CLTA,9 µM
same,lowest phenotypically active concentration,WPMY1-TUBA1B-RELA,9 µM
Nc1cc(N)c(N)cc1N [FAK Inhibitor 14],lowest phenotypically active concentration,A549-TUBA1B-RELA,3 µM
same,lowest phenotypically active concentration,HepG2-TP53BP1-CLTA,9 µM
same,lowest phenotypically active concentration,HepG2-TUBA1B-RELA,3 µM
same,lowest phenotypically active concentration,WPMY1-CANX-COX4,9 µM
same,lowest phenotypically active concentration,WPMY1-TP53BP1-CLTA,9 µM
same,lowest phenotypically active concentration,WPMY1-TUBA1B-RELA,1 µM
Cc1ccc(S(=O)(=O)c2ccc([N+](=O)[O-])o2)cc1,lowest phenotypically active concentration,HepG2-GM130-SQSTM1,9 µM
same,lowest phenotypically active concentration,HepG2-TUBA1B-RELA,3 µM
same,lowest phenotypically active concentration,WPMY1-CANX-COX4,9 µM
same,lowest phenotypically active concentration,WPMY1-TP53BP1-CLTA,3 µM
same,lowest phenotypically active concentration,WPMY1-TUBA1B-RELA,9 µM
